Reference: PubChem BioAssay AID651823 (Broad Institute, 2012)
This is one part of the list. Calls of active or inactive are those of the source. Rule as the data show it: active = max delta Tm above about 0.48 degrees C; inactive = the rest.

biological target: Kelch-like ECH-associated protein 1 (Homo sapiens) (UniProt Q14145); assay: Keap1 Kelch domain binders by thermal stabilisation, dose response, biophysical, thermal shift, RT-PCR instrument, cherry-pick (AID 651823); details: active compounds read high; at 50 µM unless noted
Sequence (Q14145 whole entry, looked up, the tested form may be a part): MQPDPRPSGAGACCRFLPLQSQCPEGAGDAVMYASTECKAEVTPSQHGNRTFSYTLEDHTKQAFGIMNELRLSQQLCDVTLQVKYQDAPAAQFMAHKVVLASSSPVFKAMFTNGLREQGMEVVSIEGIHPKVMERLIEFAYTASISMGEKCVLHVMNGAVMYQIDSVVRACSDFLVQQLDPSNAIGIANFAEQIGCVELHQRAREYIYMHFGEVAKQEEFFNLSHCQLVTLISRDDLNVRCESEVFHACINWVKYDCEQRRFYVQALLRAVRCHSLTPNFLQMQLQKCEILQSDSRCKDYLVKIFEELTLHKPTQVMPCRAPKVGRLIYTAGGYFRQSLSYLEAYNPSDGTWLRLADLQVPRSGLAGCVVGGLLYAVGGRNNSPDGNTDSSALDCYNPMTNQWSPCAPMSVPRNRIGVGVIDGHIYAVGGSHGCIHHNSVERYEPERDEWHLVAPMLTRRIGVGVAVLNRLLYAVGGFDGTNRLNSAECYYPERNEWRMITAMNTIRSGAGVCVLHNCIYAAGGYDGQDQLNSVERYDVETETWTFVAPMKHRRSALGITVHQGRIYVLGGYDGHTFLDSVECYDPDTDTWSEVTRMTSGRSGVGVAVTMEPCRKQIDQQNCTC

Max delta Tm, inactive:
O=C(O)CC(Cn1cnnn1)c1ccccc1 (stereo not drawn) -0.14 °C [at 3 µM], CC1(C)CC(=O)C(N=Nc2c(F)cccc2F)=C(O)C1 -0.12 °C [at 6 µM], O=C(CCc1ccccc1)NNc1ccc(F)cc1 -0.17 °C [at 0.8 µM], O=C(Nc1ccccn1)C1CCN(S(=O)(=O)c2ccc3c(c2)OCCO3)CC1 -0.17 °C [at 0.38 µM], COc1ccc(C2c3ccc(O)cc3Oc3ncn(CCCO)c(=N)c32)cc1OC (stereo not drawn) -0.15 °C [at 6 µM], Cc1cccc(NS(=O)(=O)c2ccc(C)c(C(=O)NCC(c3ccccc3)N(C)C)c2)c1 (stereo not drawn) -0.11 °C [at 0.8 µM], COC(=O)C[n+]1cccc2ccccc21 -0.13 °C, CCCC1OC23CCCCC2C(C#N)(C#N)C1(C#N)C(=N)O3 (stereo not drawn) -0.1 °C [at 0.38 µM], CCCC(=O)Nc1ccc(C(=O)NCCCn2ccnc2)cc1 -0.11 °C, COc1ccc(Nc2nc(-c3cccnc3)nc3ccccc23)cn1 -0.21 °C [at 1.6 µM], O=C(NCCOCc1ccc(Cl)cc1)c1ncn[nH]1 -0.19 °C, Nc1ccc2nc3c(=O)[nH]c(=S)[nH]c3nc2c1 0.14 °C, CN(CCOc1ccc(CC2SC(=O)NC2=O)cc1)c1ccccn1 (stereo not drawn) -0.09 °C [at 0.8 µM], CN1C(=O)c2cccc3c(N)ccc(c23)C1=O 0 °C [at 26 µM], CCN1/C(=C\c2ccc3ccccc3[n+]2CC)Sc2cc(C)ccc21 -0.01 °C [at 26 µM], CCCN(CCC)C(=O)C1c2ccccc2Oc2ccccc21 -0.08 °C [at 0.38 µM], O=C1CC(Cc2ccc(Cl)cc2)C(=O)N1c1cc(Cl)ccn1 (stereo not drawn) -0.06 °C [at 0.38 µM]

Max delta Tm, active:
COc1cc(OC)c(S(=O)(=O)Nc2ccccc2C(=O)O)cc1S(=O)(=O)Nc1ccccc1C(=O)O 0.77 °C
